# Screening data from PubChem.
# aDG glyco up: increases alpha dystroglycan glycosylation. Pro5-aDG cells, alpha-DG glycosylation AlphaScreen (IIH6); 0% Pro5, 100% B10-LARGE cell signal. activation, % at 10 µM. 360,000 tested, 0.22% active;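 active = activation of at least 8% versus controls, or a plate z-score of at least 8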;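 also: Pro5 are CHO cells carrying HIG-tagged alpha-DG that lacks glycosylation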
# Yeast superoxide: caloric restriction mimetics inhibiting age-related superoxide in yeast. S. cerevisiae aged cells, superoxide DHE fluorescence; stronger effect = lower value. superoxide response (% of plate mean), % at 10 µM. 330,000 tested, 0.18% active;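 active = superoxide response under a set limit, about three screen SD below normal, cut at about 65% in these data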;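 also: yeast aged for seven days with compound at 30 °C before DHE staining; 100% = average MFI of all compound-treated wells on the plate with controls excluded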
# SUMO Mot1 rescue: SUMOylation pathway inhibition by Mot1-301 growth rescue. S. cerevisiae Mot1-301 growth rescue, ATP luminescence, 38.5C; percent above DMSO median, 100 means doubled. growth rescue, % at 18.8 µM. 320,000 tested, 1% active. AID 2716;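 active = every valid replicate shows activation above 250% relative to neutral control wells; inactive = the rest, any valid replicate at or below 250%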;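 also: OY570 slx delta 5 strain wells were the positive control but not used for scaling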
# Cardio protect: protects H9c2 cardiomyocytes from peroxide injury. protection from H2O2 cell death, % at 20 µM. H2O2 injury protection, ATPLite, 2 h. 360,000 tested, 0.63% active;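 active = compounds giving at least 50% protection of heart cells from peroxide-induced death in the single-dose screen, raw or plate-pattern-corrected value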;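 also: 0% = DMSO wells with peroxide and 100% = DMSO wells without peroxide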
# MPTP inh: permeability transition pore inhibition; isolated mouse mitochondria, Ca2+ swelling absorbance, 30 min; inhibition, % at 10 µM; 360,000 tested, 1.4% active; AID 602449;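 active = inhibition of 50% or more, scaled per plate between neutral and stimulator controls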;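 also: 0% = DMSO wells given calcium and 100% = 1 mM EGTA wells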
# FAS-TE inh: FAS thioesterase (human) inhibition; AID 602261; 360,000 tested, 0.67% active; inhibition, % at 15 µM; recombinant FAS-TE, OMFH fluorogenic substrate, fluorescence endpoint; P49327;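 active = compounds whose normalised, plate-corrected inhibition of enzyme fluorescence in the single-dose primary screen is 50% or more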;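 also: 0% = DMSO with enzyme and 100% = substrate without enzyme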
# Mot1 SUMO dose: yeast SUMO pathway inhibition in dose response | shares compounds with SUMO Mot1 rescue | S. cerevisiae Mot1-301 galactose growth, ATP luminescence, 24 h; -100 = growth of slx-deleted rescue strain | 2,300 tested, under 10 active | growth activity, percent, % at 42 µM;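 active = Signal drops as the depositor expects, and the fitted half-maximal dose is no more than ten times the top valid tested dose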;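 also: more negative values mean stronger growth rescue toward the control strain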
# * marks the source's active call; other numbers are inactive results; i = inactive; . = not tested or not shown; + = active, no number; [ ] = another dose, or the depositor's remark. Only some compounds are listed: those with a hit (about 3.8% of all), similar ones and a draw of the others.
SMILES,aDG glyco up,Yeast superoxide,SUMO Mot1 rescue,Cardio protect,MPTP inh,FAS-TE inh,Mot1 SUMO dose
O=C(Nc1ccncc1)c1ccc(Cl)cc1,0,110,6,-6,2,-7,.
Cc1ccc(S(=O)(=O)N2CCN(C(=O)CSc3nc(N)cc(=O)[nH]3)CC2)c(C)c1,0,110,482*,16,1,0,0
COc1ccccc1/C=N/n1c(N)c(C(=O)NC2CCCCC2)c2nc3ccccc3nc21,1,.,.,5,2,15,.
CCOC(=O)COc1nc(-c2ccc(C)cc2)cc(-c2ccco2)c1C#N,0,110,400*,-6,2,5,0
Cc1nn(C)cc1S(=O)(=O)Nc1ncccn1,0,98,598*,2,0,-5,0
CC(=O)Nc1ccc(NC(=O)COC(=O)c2cc([N+](=O)[O-])ccc2N2CCOCC2)cc1,0,98,0,-6,-2,18,.
O=C(Nc1nc(-c2ccncc2)cs1)c1ccc(S(=O)(=O)N2CCOCC2)cc1,0,101,-7,-2,0,-1,.
COc1ccc(CCC(=O)NNC(=S)Nc2cccc(C(C)=O)c2)cc1,0,103,+,1,-2,-1,0
CN(C)S(=O)(=O)c1ccc(S(=O)(=O)N2CCCC(C(=O)NC3CCCC3)C2)cc1 (stereo not given),1,87,8,-6,0,-7,.
CCOc1ccc(Cl)cc1CNc1nnnn1CC,0,100,464*,0,-2,-4,1
Oc1ccc(-c2nc(-c3ccc(F)cc3)c(-c3ccncc3)[nH]2)cc1,0,88,.,-9,1,4,.
COc1ccc(N(C(=O)c2ccncc2)S(=O)(=O)c2ccc(F)cc2)cc1,0,101,451*,8,2,0,0
CCc1nc2ccc(C(=O)NCc3ccc4c(c3)OCO4)cn2c1N(CC)Cc1cccc(Br)c1,0,.,.,-11,0,6,.
CN(C)c1ccc(NC(=O)CSc2nc(N)c(C(=O)Nc3ccc(N(C)C)cc3)s2)cc1,3,110,466*,-14,2,0,0
COc1ccc(N2C(=O)CC(NCc3cccs3)C2=O)cc1 (stereo not given),0,96,359*,5,-3,-3,1
CCCS(=O)(=O)NC(=O)C1(C)CCN(C(=O)c2nc(C)oc2C)C1 (stereo not given),0,.,.,-2,-2,-6,.
CCN(C(=O)CCS(=O)(=O)c1ccc2c(c1)oc(=O)n2C)c1ccc(OC)cc1,0,88,378*,0,0,5,0
CC1(C(=O)NS(=O)(=O)c2cccs2)CCN1C(=O)CC1CCCCC1 (stereo not given),0,.,.,8,0,-3,.
Cc1ccc(C)c(N2CCN(C(c3ccncc3)c3nnnn3Cc3ccccc3)CC2)c1 (stereo not given),0,103,422*,-3,0,4,1[21 µM]
COc1ccc(Cl)cc1C=CC=Nc1ccccc1O,4,.,.,-16,0,3,.
O=c1oc2cc(S(=O)(=O)NCCCO)ccc2c2ccc(S(=O)(=O)NCCCO)cc12,0,96,461*,-11,1,-8,0
CC(C)C(NC(=S)Nc1ccccc1)C(=O)O (stereo not given),0,107,956*,-2,1,-13,-1
CN1C(=O)/C(=C/c2ccccc2OCc2cccc(F)c2)NC1=S,0,95,8,-11,6,13,.
COc1ccc(NC(=O)CCC(=O)Nc2nnc(C(F)(F)F)s2)c(OC)c1,0,97,820*,3,0,-8,0
CC(C)(C)SCCNC(=O)/C=C/c1ccc([N+](=O)[O-])cc1,0,105,17,2,3,16,.
SMILES,aDG glyco up,Yeast superoxide,SUMO Mot1 rescue,Cardio protect,MPTP inh,FAS-TE inh,Mot1 SUMO dose
COc1ccc(CN2CCCCCC2)cc1,0,108,487*,6,-2,-4,0
COc1ccccc1CNC(=O)C1CCC(CNS(=O)(=O)c2ccc(C)cc2)CC1 (stereo not given),0,93,625*,-2,0,1,0
Cc1cc(S(=O)(=O)NCc2ccccc2)ccc1OCC(=O)N1CCCC1,0,107,-1,-6,-1,-4,.
COc1ccc(-c2csc(NC(=O)CS(=O)(=O)c3ccc(F)cc3)n2)cc1OC,0,96,555*,20,0,1,0
Cc1ccc(S(=O)(=O)Oc2ccccc2N2C(=O)C3CC=CCC3C2=O)cc1 (stereo not given),0,109,+,-6,3,2,-1
COc1ccc(C(=O)NC2CCCc3c2cnn3-c2ccccc2F)cc1OC (stereo not given),2,83,-4,-14,5,-5,.
CN(CC(=O)NCCCn1ccnc1)S(=O)(=O)c1ccc(Cl)cc1,0,104,-6,2,0,-7,.
O=C(O)C1CCCCC1C(=O)Nc1ccc(S(=O)(=O)N2CCCC2)cc1 (stereo not given),0,107,447*,-6,0,2,0
CCCS(=O)(=O)NC(=O)C1(C)CCCN(C(=O)COc2ccccc2)C1 (stereo not given),0,.,.,-2,-2,-1,.
CCN=C1S/C(=C/c2ccc(-c3ccc(F)cc3)o2)C(=O)N1CC,0,77,956*,6,0,9,-1
N#Cc1ccccc1OCC(=O)N1CC(=O)Nc2ccccc21,0,.,.,7,-2,-1,.
CC1CCN(CCCCOc2ccc(Cl)cc2)CC1,0,101,427*,4,-1,-8,0
Cc1ccc(C(=O)n2c3ccccc3c3ccccc32)cc1,0,91,30,-6,2,17,.
Cc1cccc(NC(=O)CSc2nc(=O)n(CCCN3CCOCC3)c3c2CCCC3)c1C,0,.,.,8,-1,-6,.
Cc1nn(Cc2ccc(C(=O)Nc3ccccc3C(F)(F)F)o2)c(C)c1Br,3,92,440*,3,3,15,0
COc1cc(C(=O)NCC(=O)N/N=C/c2ccc(-c3ccc([N+](=O)[O-])cc3)o2)cc(OC)c1OC,0,101,6,22,-2,16,.
COC(=O)C1=C(C)N(Cc2ccccc2)C(=NCCCCO)N[C@H]1c1cccc(C(F)(F)F)c1,2,91,-18,0,-2,3,.
CC[n+]1c(/C=C/N(C)c2ccccc2)n(-c2ccccc2)c2ccc(-c3nc4ccccc4s3)cc21,-1,107,501*,-19,50,-9,-1
